# Screening data deposited in PubChem by National Center for Advancing Translational Sciences (NCATS).
# HCV inhibitor – qHTS Assay for Inhibitors of Hepatitis C Virus (HCV); Huh7.5.1 HCVcc-Cre infection, luciferase reporter, 44 h; Potency, µM (top dose mostly 41.8 µM), inactives show at the top dose activity change, negative = inhibition, most hits filed as inhibitors; actives 3.4% (n = 340,000); AID 651820, 2012; also: potency is read from the fitted curve at half-maximal effect
#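 Cells (1,000/well) were plated 4 h before compound, then infected with HCVcc-Cre virus (~0.5 moi). After 44 h further culture, infection was read as luciferase luminescence following a 15 min substrate incubation at room temperature.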
# FBPA Giardia inh – qHTS Assay for Inhibitors of Fructose-1,6-bisphosphate Aldolase from Giardia Lamblia. A8B2U2. actives 0.71% (n = 290,000). purified Giardia FBPA. Potency, µM (series often up to 59.6 µM), without a hit: top-dose activity, negative = inhibition, actives largely listed as inhibitors. AID 2451, 2010; also: potency is read from the fitted curve at half-maximal effect; nearly all actives have a fitted effect of over 55% in size
# Target sequence (A8B2U2 whole entry, looked up): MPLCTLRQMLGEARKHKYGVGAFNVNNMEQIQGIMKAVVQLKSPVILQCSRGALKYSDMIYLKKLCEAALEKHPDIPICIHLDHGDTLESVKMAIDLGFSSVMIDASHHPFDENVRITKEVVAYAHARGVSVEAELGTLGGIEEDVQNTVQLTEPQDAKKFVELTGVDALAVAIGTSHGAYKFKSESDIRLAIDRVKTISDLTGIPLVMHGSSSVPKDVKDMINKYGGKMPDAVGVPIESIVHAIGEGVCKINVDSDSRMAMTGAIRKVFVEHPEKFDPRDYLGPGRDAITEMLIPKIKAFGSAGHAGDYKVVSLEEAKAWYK
#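 40 nM FBPA preincubated 10 min at RT with compound (up to 57.5 uM final), then substrate plus GAPDH/TPI/NAD/arsenate coupling and diaphorase/resazurin added. Fluorescence read after 20 min at RT, 525/598 nm.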
# Vaccinia mCherry – qHTS for Stage-Specific Inhibitors of Vaccinia Orthopoxvirus: mCherry Reporter Primary qHTS; Vaccinia virus mCherry reporter infection, fluorescence; Potency, µM (doses to about 36.5 µM), for inactives: at the highest dose activity change, negative = inhibition, actives largely listed as inhibitors; actives 0.63% (n = 310,000); calls by dose curve; tested in A549 cells; also: potency is read from the fitted curve at half-maximal effect; nearly all actives have a fitted effect of over 35% in size
# Vaccinia Venus – qHTS for Stage-Specific Inhibitors of Vaccinia Orthopoxvirus: Venus Reporter Primary qHTS; AID 720580, 2013; Vaccinia virus Venus reporter expression, fluorescence; actives 0.46% (n = 330,000); Potency, µM (doses to about 36.5 µM), for the others: at the highest dose activity change, negative = inhibition, actives largely listed as inhibitors; calls by dose curve; tested in A549 cells; also: potency is read from the fitted curve at half-maximal effect; nearly all actives have a fitted effect of over 30% in size
# HCMV antiviral – qHTS Assay for inhibitors of the human cytomegalovirus (HCMV) | activity change, negative = inhibition, % at 57.5 µM | actives 4.5% (n = 410,000) | HFF cells, HCMV-luciferase reporter, 72 h; active compounds read low | AID 1259415, 2018; in the data active = activity change below about -60%; inconclusive = no clear call, values can overlap the other calls; inactive = above about -39%
#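 Cell-based, HFFs, 1000 cells/well, 16 h 37C; cpds in DMSO + HCMV-luc, MOI 1 PFU/cell; 72 h 37C; OneGlo luminescence after 5 min RT; norm. to buffer vs Salinomycin 10uM.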
# FMDV inh – High Throughput Screening for Foot and Mouth Disease Virus Antivirals | FMDV antiviral cell-based qHTS | Potency, µM (titrated, usually from 57.9 µM), for the others: at the highest dose activity change, negative = inhibition, most hits filed as inhibitors | actives 1.2% (n = 410,000); calls by dose curve; tested in HEK293T cells; also: read-out not given here; potency is read from the fitted curve at half-maximal effect; nearly all actives have a fitted effect of over 45% in size
# Numbers without * were called inactive; i = inactive; ? = inconclusive; . = not tested or not shown; ! = a repeat was not active; [ ] = another dose, or the depositor's remark. Most compounds without a hit are left out; they make up all but 7.5% or so of the library. Unless noted, calls follow the shape of the dose curve; as a rule, active = well fitted curve in the direction sought with a large enough effect; inconclusive = small, poorly fitted or top-dose-only effect, or another doubt; inactive = no such curve, though single readings can be large; an effect the other way counts as inactive or inconclusive. % is scaled to controls: 0 for no effect and ±100 for the full control effect.
SMILES,HCV inhibitor,FBPA Giardia inh,Vaccinia mCherry,Vaccinia Venus,HCMV antiviral,FMDV inh
Cc1ccc2nc3c(cc(C(=O)NCc4ccccc4)c(=N)n3CCCn3ccnc3)c(=O)n2c1,-9%,.,.,.,-39,14%
N#CC(C#N)=Cc1cc(O)c(O)c(O)c1,.,16µM*,-5%,-16%,.,-13%
O=C1OC(c2ccccc2)=NC12CC2c1ccc(Cl)cc1 (stereo not given),6%,2%,-5%,-4%,-7,28µM*
COc1ccc(F)cc1-c1cc(C(=O)Nc2ccc(C)c(NS(C)(=O)=O)c2)[nH]n1,.,.,12%,-20%,-28,35µM*
Oc1cccc(/C=N/NC(=S)Nc2cccnc2)c1O,?,-12%,?,?,91,59%
Cc1ccc(C(=O)NCCc2nnc3n2CCN(C(=O)c2ccnc(Cl)c2)CC3)cc1,.,.,0%,2%,.,1%
Cc1oc(-c2cccc(Cl)c2)nc1CS(=O)(=O)CC(=O)NC1CCCC1,-7%,7%,-23%,-18%,-62*,-5%
Nc1ccc(Cc2ccc(C=O)cc2)cc1,.,.,i,-15%,.,.
O=[N+]([O-])c1cc(C(F)(F)F)ccc1NCCCCNS(=O)(=O)c1ccc(Cl)cc1,?,0%,-28%,-23%,-73*,?
CCOc1ncccc1C(=O)OCC(=O)Nc1ccc(C)c(S(=O)(=O)N2CCOCC2)c1,2.8µM*,5%,-1%,-17%,-4,19%
CCOc1ccc(N2CC(C(=O)Nc3ccc4c(c3)OCO4)CC2=O)cc1 (stereo not given),-3%,5%,-8%,-2%,-64*,29%
O=C(NNC(=O)c1cc(-c2ccncc2)nc2ccccc12)c1ccccc1O,?,.,13µM*,?,-21,-15%
CCN1CCN(c2c(S(=O)(=O)c3ccc(C)c(C)c3)cnc3cc(OC)c(OC)cc23)CC1,.,.,-23%,-27%,-36,-8%
Cc1ccc(-c2csc3nc4c5ccccc5c(NCCCN(C)C)nn4c(=O)c23)cc1,3%,7%,.,.,-99*,-30%
CCOc1ccc(N2CC(C(=O)Nc3cccc(S(=O)(=O)N4CCCC4)c3)CC2=O)cc1 (stereo not given),10µM*,.,-5%,-11%,2,-6%
COc1cc2ccccc2ccc1=NO,?,.,-18%,?,-68*,2%
O=C(NCC1CCCO1)/C(=C/c1ccccc1F)NC(=O)c1ccccc1 (stereo not given),23%,-3%,-14%,-8%,13,6%
Cc1nn(-c2ccccc2)c(N)c1N=Nc1cccc(S(=O)(=O)N2CCOCC2)c1,22µM*,-2%,-22%,-21%,-68*,-18%
CC(Oc1ccccc1)C(=O)NNC(=O)c1ccccn1 (stereo not given),?,14%,?,?,?,-10%
O=S(=O)(c1cccs1)N1CCN(CC(O)COc2cc(Cl)ccc2Cl)CC1 (stereo not given),?,-2%,?,?,-61*,?
CCOC(=O)c1c(-c2ccc(C)cc2)csc1NC(=O)c1nc(SC(C)C)ncc1Cl,.,.,-1%,-4%,1,-1%
O=[N+]([O-])c1ccc(CSc2nc3ncc(Br)cc3[nH]2)cc1,-2%,-1%,.,.,-62*,16%
COc1ccccc1CNc1cc(CSc2ccc(Cl)cc2)nc(C)n1,?,-5%,.,-24%,14,40µM*
N#Cc1c(NCCCO)nc(NCc2ccccc2)c2c1CCN(Cc1ccccc1)C2,11µM*,-27%,.,?,23,-10%
COc1ccc(OCc2n(CC(=O)OC3CC(C)CCC3C(C)C)c3ccccc3[n+]2C)cc1 (stereo not given),?,0%,i[7.34 µM],0%[7.34 µM],-103*,?
SMILES,HCV inhibitor,FBPA Giardia inh,Vaccinia mCherry,Vaccinia Venus,HCMV antiviral,FMDV inh
COc1ccccc1CN1CC[C@@]2(CCCN(S(C)(=O)=O)C2)C1,.,-6%,.,.,.,3%
COC(=O)c1sccc1S(=O)(=O)N1CCC(n2c(CC3CCCC3)nc3cccnc32)CC1,.,.,-11%,-5%,.,-4%
COc1ccc(NC(=O)CCS(=O)(=O)c2nc(-c3cccs3)cc(C(F)(F)F)n2)cc1OC,.,.,-8%[7.34 µM],-11%[7.34 µM],-101*,22µM*
C=CCSc1nnc2c(n1)[nH]c1c(C)cccc12,7.9µM*,-2%,?,?,-37,.
O=C(Nc1ccc(F)c(F)c1)c1ccc(F)c(S(=O)(=O)N2CCC3(CC2)OCCO3)c1,13µM*,-6%,i,?,-82*!,?
N#CCN(C(=O)CSc1nnc(C2CC2)n1C1CC1)c1ccccc1,.,.,i,-20%,63,-5%
Cn1c(N)c(C(=O)COC(=O)c2cccc(S(=O)(=O)N3CCCCC3)c2)c(=O)n(C)c1=O,3%,-3%,i,-30%,-37,-12%
COc1ccc(OCC(=O)N2CCN(S(=O)(=O)c3ccc(Cl)s3)CC2)cc1,2%,.,.,.,19,-24%
CC(C)N1CCN(c2ccc(OCC3COC(Cn4cncn4)(c4ccc(Cl)cc4Cl)O3)cc2)CC1 (stereo not given),?,.,i,-18%,-16,-27%
COc1cc2c(cc1NC(=O)c1cccc([N+](=O)[O-])c1)oc1ccccc12,?,0%,.,-30%,?,13µM*
COc1ccc([C@@H]2[C@@H](C(=O)N3CCCC3)CC(=O)N2C(=O)c2ccccc2)cc1,.,.,.,.,-17,.
O=C(NCC1CCCO1)C(=O)N/N=C/c1cccc(Cl)c1 (stereo not given),3%,.,?,-23%,-23,15%
COc1cc(CN2CC(=O)N(c3ccc(C)c(Cl)c3)C2=S)cc(OC)c1OC,-14%,0%,-18%,-2%,-32,-23%
O=C(Nc1ccc(F)cc1)c1sc(Cl)nc1-c1ccccc1,-10%,-4%,-23%,-20%,-5,-14%
COc1ccccc1N1CCN(C(=O)COc2cc(C)cc3oc(=O)cc(C)c23)CC1,8.9µM*,.,.,.,9,?
CN(C)C(=O)COc1ccc(S(=O)(=O)c2ccc(OCC(=O)N(C)C)cc2)cc1,11%,0%,i,-12%,31,7%
Oc1ccc(/C=N/N2CCOCC2)c(O)c1O,28%,5.6µM*,-9%,-3%,-24,-5%
CC(C)(O)C#Cc1ccc(C(=O)N2CCN(c3ccccc3)CC2)cc1,7%,0%,.,.,-18,0%
Cc1cc(-c2ccc(NS(=O)(=O)c3ccccc3)c(C)c2)ccc1NS(=O)(=O)c1ccccc1,8.9µM*,.,-24%,-21%,15,-1%
O=c1[nH]cc(C#Cc2ccccc2)c2ncncc12,.,.,i,-16%,.,.
